TWEAK-Fn14 inh – inhibitors of TWEAK-Fn14 signaling, primary screen, luciferase reporter cells, uHTS. TWEAK-stimulated Fn14 reporter cells, luciferase luminescence, 8 h. AID 1159606, 2016. 2% of 360,000 active. inhibition, % at 10 µM; in the data active means inhibition above about 50%
PAX8 inh HTS – inhibitors of PAX8-driven TPO luciferase reporter, primary screen, RMG-I cells, single concentration. AID 652154, 2013. SteadyGlo, 24 h. inhibition, % at 12.6 µM. 1.2% of 360,000 active;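 active means mean replicate inhibition at least 60% with every replicate also reaching 60%; inconclusive means only one of the two criteria is met; inactive means mean below 60% and not all replicates reaching 60%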;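 further: luciferase light reporting Pax8 driven TPO promoter activity; plate controls were median of neutral control wells for no effect and mitoxantrone controls for full effect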
EWS-Fli block – EWS/Fli-driven NR0B1 reporter inhibitors, primary screen, A673 cells, NR0B1 luciferase, luminescence, MLPCN library | viability-normalised | inhibition, % at 12.6 µM | 0.67% of 350,000 active | AID 651661, 2012;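 active means mean inhibition of at least 50% after viability correction, with every replicate also passing that limit; inconclusive means mean reaches 50% but only one of two replicates passes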;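 further: firefly luciferase signal divided by Alamar Blue viability fluorescence both relative to DMSO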
LMP1 NFkB inh – EBV LMP1-driven NF-kappaB luciferase reporter inhibitors, primary screen, cell-based, luminescence, single point. AID 504558, 2011. LMP1-induced NF-kappaB luciferase reporter cells. inhibition, % at 12.5 µM. 0.69% of 350,000 active; in the data active means inhibition above about 41%; inconclusive means no clear call, values can overlap the other calls;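 further: 0% = neutral control wells and 100% = reference inhibitor control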
TROY NFkB inh – inhibitors of TROY-driven NF-kB signaling, primary screen, Q293 LMP1-TROYcd cells, NF-kB luciferase, uHTS. Q293 LMP1-TROYcd NF-kB luciferase reporter, 4 h. inhibition, % at 10 µM. 0.98% of 360,000 active;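 active means compounds whose plate-normalised and pattern-corrected inhibition of the luciferase reporter signal at the single screening dose is 50% or more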
LGR2 antag – inhibitors of bursicon-induced LGR2 CRE-luciferase signal, primary screen, cell-based, HEK293, CRE-luciferase reporter, bursicon stimulation. Drosophila bursicon receptor LGR2 (rickets). bursicon-stimulated, 4 h. inhibition, % at 9.99 µM. 0.35% of 380,000 active. AID 720647, 2013;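 active means drop in luminescence signal, shown as inhibition above about 50% in the replicate tests, limit read from the data, passing the limit was not always enough; inconclusive means probably only some replicates passing the limit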;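 further: agonist challenge used bursicon conditioned medium at about half maximal strength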
* hit, by the source's call; u = inconclusive; x = no result given; ! = not active in a repeat. Compounds with a hit are over-represented: about 3.1% of the library has one in this group of screens.

SMILES	TWEAK-Fn14 inh	PAX8 inh HTS	EWS-Fli block	LMP1 NFkB inh	TROY NFkB inh	LGR2 antag
Cc1cc(C(=O)N/N=C/c2c(C)nn(-c3ccccc3)c2Cl)n[nH]1	-19	-91	-30	x	-11	-10
Cc1ccc(CS(=O)(=O)c2ncc(Cl)c(C(=O)Nc3nnc(C(C)C)s3)n2)cc1	100*	28	70*	39	60*	-27
Cc1noc(C)c1S(=O)(=O)N(C)C[C@H]1OCCCC[C@@H](C)Oc2ccc(NS(=O)(=O)c3ccc(Cl)cc3)cc2C(=O)N([C@@H](C)CO)C[C@H]1C	x	76*	9	x	x	-11
CCCCCCCCCCOC(=O)Cn1c(COc2ccc(Cl)cc2)[n+](C)c2ccccc21	19	3	35	7	43	8
Cc1c(NC(=O)/C(=C/c2cccs2)NC(=O)c2ccccc2)c(=O)n(-c2ccccc2)n1C	13	6	-1	-4	2	3
O=C(Nc1ccc(-c2nc3ccccc3o2)cc1)c1ccc2c(c1)OCO2	1	x	4	-28	-31	-23
Cc1nnc(N/N=C/c2cc(C)n(-c3ccc(F)cc3)c2C)n1N	-22	120*	-8	-3	0	x
C[C@@H]1CN([C@H](C)CO)C(=O)c2cc(NC(=O)CCN3CCOCC3)ccc2O[C@H]1CN(C)Cc1ccc(-c2ccccc2)cc1	x	-13	x	x	x	-7
Cc1cccc(N/C=C/C(=O)c2cccs2)c1C	58*	x	x	-7	-18	70*
C[C@H]1CN([C@@H](C)CO)C(=O)Cc2cc(NC(=O)Nc3ccccc3)ccc2O[C@@H]1CN(C)C(=O)Nc1ccc(F)cc1	x	x	2	x	x	-6
C[C@H](CO)N1C[C@H](C)[C@H](CN(C)Cc2ccncc2)OCCCC[C@H](C)Oc2ccc(NC(=O)Nc3ccc(C(F)(F)F)cc3)cc2C1=O	x	71*	10	x	x	-6
CO[C@H]1CN(C)C(=O)c2cc(NS(=O)(=O)c3cn(C)cn3)ccc2OC[C@H](C)N(Cc2cccc(F)c2)C[C@H]1C	x	-6	3	x	x	5
[O-]/C(=C(\C(=S)Nc1cccc2ccccc12)[n+]1ccccc1)c1ccc2c(c1)OCCO2	104*	16	x	-1	84*	x
CC(C)C[C@@H]1NC(=O)[C@H](Cc2ccccc2)N(C)C(=O)[C@H](C)NC(=O)c2ccccc2NC(=O)[C@H](Cc2ccc(O)cc2)N(C)C1=O	26	x	20	1	-3	17
COc1ccc(C(=O)Nn2c(SCC(=O)NC3CCCCC3)nc3ccccc3c2=O)cc1	92*	-11	x	55*	78*	x
C[C@H]1CN([C@@H](C)CO)C(=O)Cc2cc(NC(=O)Nc3ccc4c(c3)OCO4)ccc2O[C@@H]1CN(C)C(=O)Nc1cccc2ccccc12	x	-7	-4	x	x	-8
CCCNC(=O)N1C[C@@H](O)COC[C@H]2O[C@H](CC(=O)NCc3ccc(Cl)c(Cl)c3)CC[C@@H]21	x	7	-3	x	x	17
CCOc1ccc(-c2nnc(N3CCCCC3)c3ccccc23)cc1	-9	x	x	-14	59*	x
CCOc1ccccc1NC(=O)N1CCCc2ccccc21	16	0	5	9	75*	8
Cc1cccn2cc(-c3ccc(NC(=O)Cc4ccccc4)cc3)nc12	-24	-48	-6	-14	89*	-20
CN1CCN(C(=O)C[C@H]2CC[C@@H]3[C@H](COC[C@@H](O)CN3S(=O)(=O)c3cccc(Cl)c3)O2)CC1	x	-10	-11	x	x	-3
COc1ccc(NC(=O)Nc2ccc3c(c2)C(=O)N([C@@H](C)CO)C[C@H](C)[C@@H](CN(C)Cc2ccc(C(F)(F)F)cc2)OCCCC[C@@H](C)O3)cc1	x	69*	9	x	x	0
CN(C)c1ccc(C(=S)Nc2ccccc2)cc1	95*	-50	-5	3	82*	x
O=C(CC1(O)C(=O)N(CCc2ccccc2)c2ccccc21)c1ccco1 (stereo not drawn)	86*	x	x	0	x	x
C[C@@H]1CCCCO[C@@H](CN(C)Cc2ccc3c(c2)OCO3)[C@@H](C)CN([C@H](C)CO)C(=O)c2cc(NC(=O)Nc3ccc(C(F)(F)F)cc3)ccc2O1	x	35	-6	x	x	6
SMILES	TWEAK-Fn14 inh	PAX8 inh HTS	EWS-Fli block	LMP1 NFkB inh	TROY NFkB inh	LGR2 antag
O=C(CSc1ccc(-c2ccccn2)nn1)c1ccc([N+](=O)[O-])cc1	-12	-9	-26	-2	-18	-5
CC(=O)N(C)C[C@@H]1OCc2ccccc2-c2ccccc2C(=O)N([C@@H](C)CO)C[C@H]1C	x	-10	-3	x	x	14
C[C@@H]1CN([C@@H](C)CO)C(=O)c2cccc(NC(=O)Nc3ccc4c(c3)OCO4)c2O[C@H]1CN(C)Cc1ccc(Cl)c(Cl)c1	x	x	-38	x	x	37
c1ccc2c(c1)nc(Nc1ccc(N3CCCCC3)cc1)c1nncn12	51*	16	11	32	36	-19
Nc1ncnc(SCc2c(F)cccc2Cl)n1	32	-11	0	-1	4	3
C[C@H](CO)N1C[C@H](C)[C@H](CN(C)C(=O)Nc2ccc(C(F)(F)F)cc2)OCCCC[C@H](C)Oc2ccc(NC(=O)CCC(F)(F)F)cc2C1=O	x	17	6	x	x	65*
CCN(CC)c1ccc2c(C)c(Cl)c(=O)oc2c1	-17	4	17	0	-38	-21
CCCCc1nnc(NC(=O)CCS(=O)(=O)c2ccc(Cl)cc2)s1	-1	77*	-23	-4	-17	9
COc1ccccc1OCCn1cc(C(=O)C(C)C)c2ccccc21	-9	-7	16	11	21	2
CCC(=O)N1CCN(c2ccc(NC(=O)c3ccc([N+](=O)[O-])o3)cc2Cl)CC1	17	99*	u	-48	-10	5
O=C(Nc1cccc([N+](=O)[O-])c1)c1cc2ccccc2cc1O	83*	78*	-12	23	12	-23
CO[C@H]1CN(C)C(=O)c2cc(NS(=O)(=O)c3ccccc3C)ccc2OC[C@@H](C)NC[C@H]1C	x	x	-2	x	x	-2
Cc1cc(C)n(-c2cc(C(C)(C)C)nc3c(-c4ccc(Cl)cc4)cnn23)n1	-10	x	x	-11	6	x
Cc1c(/C(O)=C2/C(=O)C(=O)N(Cc3cccnc3)C2c2ccccn2)cnn1-c1ccccc1 (stereo not drawn)	101*	10	27	38	91*	87*
C=C1C(=O)[C@@]23[C@H](O)C[C@@H]4C(C)(C)CC[C@H](O)[C@]4(C)[C@@H]2C[C@H](O)[C@@H]1[C@H]3O	60*	97*	1	-13	10	35
COc1cccc(-c2ccc3c(c2)[C@H]2[C@H](CCN2C(=O)NC2CCCCC2)[C@H](CO)N3C)c1	x	66*	8	x	x	50
Cc1nc(C)c(-c2csc(Nc3ccc(Cl)cn3)n2)s1	57*	-4	-27	3	8	-33
Nc1ncnc(Sc2ncccn2)c1[N+](=O)[O-]	71*	1	16	-57	31	u

Screening data as filed in PubChem BioAssay.
